Experimental data published in PubChem BioAssay AID1004 (SRMLSC, 2008).
Unmarked numbers belong to inactive results. The source made the active and inactive calls.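 The calls were made as follows: active = viability at 10 µM of 29.74% or lower, 3 SD below the compound median; inactive = the rest.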

Assay: viability of HCT116 lacking mutant beta-catenin – cell-based, DP diverse set, validation, pilot screen (AID 1004)
Settings: HCT116 (mutant beta-catenin deleted) viability, CellTiter-Glo, 60 h; at 10 µM; stronger effect = lower value
Work on `CC1=C(/C=C/C(C)=C/C=C/C(C)=C/C=C/C=C(C)/C=C/C=C(C)/C=C/C(=O)[C@]2(C)C[C@@H](O)CC2(C)C)C(C)(C)C[C@H](O)C1` yielded a viability of 95.5%.
Work on `CC1(C)[C@@H](O[C@H]2O[C@H](C(=O)O)[C@@H](O)[C@H](O)[C@H]2O[C@@H]2O[C@H](C(=O)O)[C@@H](O)[C@H](O)[C@H]2O)CC[C@]2(C)[C@H]3C(=O)C=C4[C@@H]5C[C@@](C)(C(=O)O)CC[C@]5(C)CC[C@@]4(C)[C@]3(C)CC[C@@H]12` yielded a viability of 101%.
Molecule `OCCN(CCO)c1nc(N2CCCCC2)c2nc(N(CCO)CCO)nc(N3CCCCC3)c2n1` has a viability of 109%.
For `CC(=O)N[C@H]1C(O[C@@H]2O[C@H](C[C@@H](O)[C@H]3O[C@@H](N4CCC(=O)NC4=O)[C@H](O)[C@@H]3O)[C@H](O)[C@H](O)[C@H]2NC(=O)/C=C/CCCCCCCCCCC(C)C)OC(CO)[C@@H](O)[C@@H]1O` (stereo not given in full), the viability was 55.1%.
`CCOC(=O)c1c(N)sc(C)c1-c1ccccc1` showed a viability of 108%.
For `O=C1CCC(N2C(=O)c3ccccc3C2=O)C(=O)N1` (stereo not given), the viability was 96.1%.
Molecule `c1ccc2nc3ccccc3cc2c1` has a viability of 100%.
For `NC(=O)c1cccc(N)c1`, the viability was 108%.
With `COc1cccc2c1C(=O)c1c(O)c3c(c(O)c1C2=O)C[C@@](O)(C(=O)CO)C[C@@H]3OC1C[C@@H](N)[C@H](O)[C@H](C)O1` (stereo not given in full) the viability was 27.4% (active).
Molecule `CN1C2CCC1CC(OC(=O)C(CO)c1ccccc1)C2` (stereo not given) has a viability of 97.1%.
`O=c1c(O)c(-c2ccc(O)c(O)c2)oc2cc(O)cc(O)c12` gave a viability of 93%.
`O=C(O)c1cc(=O)c2c(OCC(O)COc3cccc4oc(C(=O)O)cc(=O)c34)cccc2o1` gave a viability of 100%.
`COc1ccc(C2CNC(=O)C2)cc1OC1CCCC1` (stereo not given) showed a viability of 99.4%.
`O=c1c(-c2ccc(O)cc2)coc2cc(O)cc(O)c12` gave a viability of 96.7%.
In the case of `Cc1cc2c(C(C)C)c(O)c(O)c(C=O)c2c(O)c1-c1c(C)cc2c(C(C)C)c(O)c(O)c(C=O)c2c1O`, the viability is reported as 28.5% (active).
For `CC(=O)[C@H]1[C@H](C#N)CC2C3CC=C4C[C@@H](O)CCC4(C)C3CCC21C` (stereo not given in full), the viability was 98.1%.
With `O=C(c1ccc(OCCN2CCCCC2)cc1)c1c(-c2ccc(O)cc2)sc2cc(O)ccc12` the viability was 86.1%.
With `COc1ccc2nc(S(=O)Cc3ncc(C)c(OC)c3C)[nH]c2c1` (stereo not given) the viability was 96.8%.
Molecule `COc1ccc2c(c1)c(CC(=O)O)c(C)n2C(=O)c1ccc(Cl)cc1` has a viability of 101%.
`CC(C)=CCC/C(C)=C/COc1ccc2ccc(=O)oc2c1` gave a viability of 96.8%.
With `C[C@@H]1C[C@@H]([C@@H](C)CC2CC(=O)NC(=O)C2)C(=O)[C@@H](C)C1` the viability was 27.8% (active).
For `CC(C)=CCC[C@](C)(O[C@@H]1O[C@H](CO)[C@@H](O)[C@H](O)[C@H]1O)[C@H]1CC[C@]2(C)[C@@H]1[C@H](O)C[C@@H]1[C@@]3(C)CC[C@H](O[C@@H]4O[C@H](CO)[C@@H](O)[C@H](O)[C@H]4O[C@@H]4O[C@H](CO)[C@@H](O)[C@H](O)[C@H]4O)C(C)(C)[C@@H]3[C@@H](O)C[C@]12C`, the viability was 93.8%.
`CC[N+](CC)(CC)CC(=O)Nc1c(C)cccc1C` gave a viability of 101%.
`CC1(C)OC2CC(=O)OCC23C1CC(=O)C1(C)C3CC[C@@]2(C)[C@H](c3ccoc3)OC(=O)C3OC312` (stereo not given in full) gave a viability of 93%.
For `COc1ccc2cc([C@H](C)C(=O)O)ccc2c1`, the viability was 96.8%.
In the case of `C[C@H](CCC(=O)O)[C@H]1CC[C@H]2[C@@H]3CC[C@@H]4C[C@H](O)CC[C@]4(C)[C@H]3CC[C@]12C`, the viability is reported as 102%.
`COC(=O)c1cc2c(s1)-c1ccccc1OC2` gave a viability of 98%.
`Nc1nc2ncc(CNc3ccc(C(=O)NC(CCC(=O)O)C(=O)O)cc3)nc2c(=O)[nH]1` (stereo not given) gave a viability of 95.3%.
Molecule `COc1cc(CNC(=O)CCCC/C=C/C(C)C)ccc1O` has a viability of 95.2%.
Molecule `CNCCC(Oc1ccc(C(F)(F)F)cc1)c1ccccc1` (stereo not given) has a viability of 94.1%.
